Entries with a potency or affinity are not part of this list.
Key:
Klebsiella pneumoniae = details: Concentration 32 ug.mL-1; ASSAY_TEST Inhibition of Bacterial Growth; detection method Absorption (OD600); MEDIA CAMHB; plate type 384well; NBS; CORNING #3640; time 18 hr
Candida albicans = details: 32 ug/mL
Cryptococcus neoformans = details: Concentration 32 ug.mL-1; ASSAY_TEST Inhibition of Fungal Growth; detection method Resazurin; Absorption (OD600-OD570); plate type 384well; NBS; CORNING #3640

| SMILES | Inhibition (Klebsiella pneumoniae) | Inhibition (Candida albicans) | Inhibition (Cryptococcus neoformans) |
| --- | --- | --- | --- |
| CC(NC(=O)c1ncc([N+](=O)[O-])n1C)c1ccc(F)cc1 (stereo not given) | 14.44% | 6.03% | -25.7% |
| Cn1c([N+](=O)[O-])cnc1C(=O)NCc1ccc(F)cc1 | 15.94% | 7.55% | -24.39% |
| Cc1ccc(CCNC(=O)c2ncc([N+](=O)[O-])n2C)cc1 | 27.87% | 12.1% | -8.7% |
| Cn1c([N+](=O)[O-])cnc1C(=O)N1CCOCC1 | 22.51% | 14.1% | -21.61% |
| Cn1c([N+](=O)[O-])cnc1C(=O)NCc1ccccn1.O=C(O)C(F)(F)F | 22.41% | 4.77% | -18.89% |
| CN(C)C(=O)c1ncc([N+](=O)[O-])n1C | 22.37% | 10.4% | -8.01% |
| Cn1c([N+](=O)[O-])cnc1C(=O)N1CCCC1 | 30.2% | 7.94% | -19.05% |
| Cn1c([N+](=O)[O-])cnc1C(=O)NCc1cccc(OC(F)(F)F)c1 | 27.4% | 11.6% | -18.54% |
| Cn1c([N+](=O)[O-])cnc1C(=O)NC1CC1 | 0.14% | 5.96% | -21.85% |
| Cn1c([N+](=O)[O-])cnc1C(=O)NCc1ccc(OC(F)(F)F)cc1 | 21.15% | 21.3% | 2.62% |

From ChEMBL document CHEMBL4513134, “CO-ADD screening of University of Queensland (Australia) compounds” (2021)
